Compound activity: PubChem BioAssay, National Center for Advancing Translational Sciences (NCATS)
TDP43 rescue: TDP-43 toxicity inhibition in yeast | TDP-43 expressing yeast growth rescue, BacTiter-Glo, 24 h | Potency, µM (titrated, usually from 46.1 µM), for inactives: at the top dose growth rescue (activation), hits mostly activators | actives 1.8% (n = 410,000) | AID 652104; note: % of control where 0% means no effect; nearly all actives have a fitted effect of over 50% in size
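Growth rescue of TDP-43-toxic yeast measured as ATP luminescence (BacTiter-Glo). Cells grown to mid-log in raffinose, induced in galactose at OD600=0.02, exposed to compound 24 hr at 30 deg C.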
Mito fusion yeast: blocks mitochondrial division or promotes mitochondrial fusion | AID 485298 | S. cerevisiae fusion-defective mutant growth rescue, CellTiterGlo 48 h | Potency, µM (highest dose often 46.1 µM), without a hit: at the highest dose growth rescue (activation), actives largely listed as activators | actives 0.23% (n = 320,000); note: % of control where 0% means no effect; nearly all actives have a fitted effect of over 45% in size
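Growth-rescue viability read-out: after 48 h at the non-permissive 37C in glycerol/ethanol YPEG, yeast mitochondrial fusion mutants are measured by CellTiterGlo luminescence; compounds (23 nl pinned per well) restoring growth score as division inhibitors or fusion activators.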
aSyn rescue: alpha-synuclein toxicity inhibition in yeast. AID 652106. actives 0.14% (n = 370,000). Potency, µM (highest dose often 46.1 µM), for inactives: at the highest dose growth rescue (activation), actives largely listed as activators. Yeast expressing alpha-synuclein, growth rescue, BacTiter-Glo, 24 h; note: % of control where 0% means no effect; nearly all actives have a fitted effect of over 65% in size
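Screening used galactose-induced yeast with toxic alpha-synuclein levels, exposed to compound for 24 hr at 30 deg C. Cell growth, read with BacTiter-Glo luminescence, gave the measured signal.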
Abeta yeast res: A-beta toxicity reversal in yeast; yeast expressing A-beta42, growth rescue, OD600, 48 h; response scale: 0% DMSO, 100% iron-clioquinol control; Potency, µM (doses to about 46.1 µM), hits mostly activators; actives 0.063% (n = 410,000); AID 1347071; note: nearly all actives have a fitted effect of over 55% in size
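Yeast growth medium received pinned compounds, then yeast cells expressing toxic A-beta were added; plates incubated at 30 C for 48 hr. Growth read as absorbance at 600 nm, normalized to DMSO and equimolar FeCl3 plus clioquinol controls.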
FUS yeast rescue: FUS proteinopathy suppression in yeast; S. cerevisiae FUS-expressing, growth rescue, OD600, 24 h; Potency, µM (highest dose often 76.6 µM), most hits filed as activators; actives 0.24% (n = 390,000); AID 1347120;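 note: plate controls were DMSO vehicle for no effect and reference control for full effect; nearly all actives have a fitted effect of over 55% in size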
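Cultures pregrown in 2.5% raffinose medium are shifted to minimal medium containing 2% galactose to express toxic FUS. Compounds are tested at several concentrations. After 24hr at 30C, growth is quantified at 600 nm absorbance.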
* hit, by the source's call. Sampled rows, rich in hits. Any-hit rate of the full collection: about 2.2%. Calls come from the whole dose curve; as a rule, active = well fitted curve in the direction sought with a large enough effect; inconclusive = small, poorly fitted or top-dose-only effect, or another doubt; inactive = no such curve, though single readings can be large; an effect the other way counts as inactive or inconclusive. Potency is the fitted concentration of half-maximal effect.

CCCCNC(=O)c1c(N)[nH]c(C(=O)c2ccccc2)c1-c1ccccn1 was read as TDP43 rescue 16.8%, aSyn rescue 5.5%, Abeta yeast res inactive and FUS yeast rescue inactive.
For CNC(=S)N1CCN(c2nc(-c3ccc(F)cc3)cs2)CC1 the results were TDP43 rescue 14.7%, Mito fusion yeast -0.5%, aSyn rescue -3.8%, Abeta yeast res inactive and FUS yeast rescue inactive.
Screening Cc1oc(-c2cccc(Br)c2)nc1Cn1c(SCc2cccc(F)c2)nc2cccnc21 returned TDP43 rescue 28.2µM*, Abeta yeast res inconclusive and FUS yeast rescue inactive.
`CC(=O)Nc1ccc(C(=O)OCC(=O)c2ccc(S(=O)(=O)N3CCCCC3)cc2)cc1` gave TDP43 rescue 0.0%, Mito fusion yeast 1.7%, aSyn rescue -4.4%, Abeta yeast res inactive and FUS yeast rescue 7.94µM*.
O=[N+]([O-])c1nn(-c2cccc(Cl)c2)n(O)c1=NCc1cccnc1 was read as TDP43 rescue 11.2µM*, Mito fusion yeast 8.6%, aSyn rescue -2.8% and Abeta yeast res inactive.
C[C@H]1[C@H](NC(=O)c2ccc(C(C)(C)C)cc2)CC[C@@]23CCCN2C(=O)CCC[C@@H]13 was read as FUS yeast rescue inactive.
`COc1cc2c(cc1OC)CN(C(=O)Cc1c(F)cccc1Cl)CC2` gave TDP43 rescue 15.8µM*, Mito fusion yeast inconclusive, aSyn rescue 9.6%, Abeta yeast res inactive and FUS yeast rescue inactive.
Screening Cc1ccc(N/C(C(Cl)=C(Cl)Cl)=C(/Cl)[N+](=O)[O-])c(C)c1 returned TDP43 rescue 12.6µM*, aSyn rescue 8.1%, Abeta yeast res inactive and FUS yeast rescue inactive.
For COc1ccc(C)cc1NC(=O)c1ccc2c(c1)OCO2 the results were TDP43 rescue 12.6µM*, Mito fusion yeast 4.4%, aSyn rescue 10.4%, Abeta yeast res inactive and FUS yeast rescue inactive.
Screening CCn1c(-c2csc3c2CCC(C)C3)n[nH]c1=S (configuration not stated) returned TDP43 rescue 11.2µM*, Mito fusion yeast 22.2%, aSyn rescue 9.5% and Abeta yeast res inactive.
For CC(=O)Nc1ccc(Nc2nc3ccccc3nc2NS(=O)(=O)c2ccccc2)cc1 the results were TDP43 rescue 20µM*, Mito fusion yeast 1.8%, aSyn rescue -12.5%, Abeta yeast res inactive and FUS yeast rescue inconclusive.
For O=S1(=O)C=C(Sc2nc3cc(Cl)ccc3o2)c2ccccc21 the results were TDP43 rescue 12.6µM*, Mito fusion yeast -16.0%, aSyn rescue -8.3%, Abeta yeast res inactive and FUS yeast rescue inactive.
Screening CCc1cc(-c2n[nH]c(=S)n2CC)cs1 returned TDP43 rescue inconclusive, Mito fusion yeast -9.1%, aSyn rescue 2.0% and Abeta yeast res inactive.
Cc1ccc(N2CCN(C(=O)c3cn(CC4CCCCC4)nn3)C(C)C2)cc1 (configuration not stated) was read as TDP43 rescue 29.2%, aSyn rescue 15.4%, Abeta yeast res inactive and FUS yeast rescue inactive.
Screening COc1cc(/C=C/C(=O)N2CCC=CC2=O)cc(OC)c1OC returned TDP43 rescue 22.4µM*, Mito fusion yeast -10.8%, aSyn rescue 12.6%, Abeta yeast res inactive and FUS yeast rescue inactive.
Screening CCCOc1ccc(C2(C(=O)O)CCCC2)cc1 returned TDP43 rescue 12.6µM*, Mito fusion yeast 7.2%, aSyn rescue 12.9%, Abeta yeast res inactive and FUS yeast rescue inactive.
For COc1cc(/C=C(\NC(=O)c2ccccc2)C(=O)Nc2nccs2)ccc1OC(C)=O the results were TDP43 rescue -12.6%, Mito fusion yeast -1.8%, aSyn rescue -4.2%, Abeta yeast res inactive and FUS yeast rescue inactive.
For COc1cccc(CNC(=O)COCc2cc(-c3ccc4c(c3)OCO4)on2)c1 the results were TDP43 rescue 35.5µM*, Abeta yeast res inactive and FUS yeast rescue inactive.
O=C(CSc1ncccc1C(=O)O)Nc1ccc2c(c1)OCCO2 was read as TDP43 rescue -22.4%, Mito fusion yeast -8.6%, aSyn rescue -1.1%, Abeta yeast res inactive and FUS yeast rescue inactive.
Screening CCCCn1c(N)c(N(CC(C)C)C(=O)c2cc(S(=O)(=O)N3CCOCC3)ccc2Cl)c(=O)[nH]c1=O returned TDP43 rescue 13.9%, Mito fusion yeast 0.2%, aSyn rescue -0.8%, Abeta yeast res inactive and FUS yeast rescue inactive.
`COc1ccc(Cl)cc1NC(=O)CN(C)C(=O)CSc1ccc2c(c1)OCCO2` gave TDP43 rescue 20µM*, Mito fusion yeast 2.4%, aSyn rescue 23.0%, Abeta yeast res inactive and FUS yeast rescue inactive.
CCCCNC(=O)N1CCN(C(c2ccccc2)c2ccccc2)CC1 was read as TDP43 rescue -4.0%, Mito fusion yeast 17.8µM*, aSyn rescue -2.1%, Abeta yeast res inactive and FUS yeast rescue inactive.
`Cc1ccc(O)c(N)c1` gave TDP43 rescue 16.9%, Mito fusion yeast 4.5%, aSyn rescue -11.4%, Abeta yeast res inactive and FUS yeast rescue inactive.
`Cc1sc2ncnc(Sc3ccccc3C(=O)Nc3ccc(Br)cc3)c2c1C` gave TDP43 rescue -17.9%, Mito fusion yeast inconclusive, aSyn rescue 6.0% and Abeta yeast res inactive.
CC(C)(C)OC(=O)N1CCCN(C(c2cc3ccccc3o2)c2nnnn2C(C)(C)C)CC1 (configuration not stated) was read as TDP43 rescue inconclusive, aSyn rescue -6.8%, Abeta yeast res inactive and FUS yeast rescue 15.8µM*.
`CCOC(=O)c1cc(S(=O)(=O)N2CCN(c3cc(Cl)ccc3C)CC2)[nH]n1` gave TDP43 rescue -92.4%, Abeta yeast res inactive and FUS yeast rescue inactive.
OCCCn1c(C2CCCN2c2nc(-c3ccc(Cl)cc3)cs2)nc2cc(Cl)c(Cl)cc21 (configuration not stated) was read as TDP43 rescue inconclusive, aSyn rescue 9.5%, Abeta yeast res inactive and FUS yeast rescue inconclusive.
For S=C(NCCc1ccccc1)Nc1ccccc1Cl the results were TDP43 rescue 7.1%, Mito fusion yeast 2.7%, aSyn rescue -15.7%, Abeta yeast res inactive and FUS yeast rescue inactive.
For CC1(C)SC2c3ccccc3C(=O)N2[C@@H]1C(=O)NC1CC1 (some centres not stated) the results were TDP43 rescue 1.26µM*, Mito fusion yeast 18.0%, aSyn rescue -4.6%, Abeta yeast res inactive and FUS yeast rescue inactive.
NC(=O)c1cc(C(=O)c2cccc(Cl)c2Cl)c[nH]1 was read as TDP43 rescue -5.8%, Mito fusion yeast -6.1%, aSyn rescue -0.3%, Abeta yeast res inactive and FUS yeast rescue inactive.
